# Results reported in PubChem BioAssay AID504339 (National Center for Advancing Translational Sciences (NCATS), 2011).
# Among all 390,000 compounds or so, about 17,000 (4.4%) were called active. Not shown: some 8% with an inconclusive outcome. Shown is part of a subset that was picked to be rich in actives. A number with no mark means an inactive call. Calls come from the whole dose curve; as a rule, active = well fitted inhibition curve with a large enough effect; inconclusive = small, poorly fitted or top-dose-only effect; inactive = no such curve, though single readings can be large or run the other way.
# Biological target: Lysine-specific demethylase 4A (Homo sapiens) (UniProt O75164)
# Sequence (O75164 whole entry, looked up, the tested form may be a part): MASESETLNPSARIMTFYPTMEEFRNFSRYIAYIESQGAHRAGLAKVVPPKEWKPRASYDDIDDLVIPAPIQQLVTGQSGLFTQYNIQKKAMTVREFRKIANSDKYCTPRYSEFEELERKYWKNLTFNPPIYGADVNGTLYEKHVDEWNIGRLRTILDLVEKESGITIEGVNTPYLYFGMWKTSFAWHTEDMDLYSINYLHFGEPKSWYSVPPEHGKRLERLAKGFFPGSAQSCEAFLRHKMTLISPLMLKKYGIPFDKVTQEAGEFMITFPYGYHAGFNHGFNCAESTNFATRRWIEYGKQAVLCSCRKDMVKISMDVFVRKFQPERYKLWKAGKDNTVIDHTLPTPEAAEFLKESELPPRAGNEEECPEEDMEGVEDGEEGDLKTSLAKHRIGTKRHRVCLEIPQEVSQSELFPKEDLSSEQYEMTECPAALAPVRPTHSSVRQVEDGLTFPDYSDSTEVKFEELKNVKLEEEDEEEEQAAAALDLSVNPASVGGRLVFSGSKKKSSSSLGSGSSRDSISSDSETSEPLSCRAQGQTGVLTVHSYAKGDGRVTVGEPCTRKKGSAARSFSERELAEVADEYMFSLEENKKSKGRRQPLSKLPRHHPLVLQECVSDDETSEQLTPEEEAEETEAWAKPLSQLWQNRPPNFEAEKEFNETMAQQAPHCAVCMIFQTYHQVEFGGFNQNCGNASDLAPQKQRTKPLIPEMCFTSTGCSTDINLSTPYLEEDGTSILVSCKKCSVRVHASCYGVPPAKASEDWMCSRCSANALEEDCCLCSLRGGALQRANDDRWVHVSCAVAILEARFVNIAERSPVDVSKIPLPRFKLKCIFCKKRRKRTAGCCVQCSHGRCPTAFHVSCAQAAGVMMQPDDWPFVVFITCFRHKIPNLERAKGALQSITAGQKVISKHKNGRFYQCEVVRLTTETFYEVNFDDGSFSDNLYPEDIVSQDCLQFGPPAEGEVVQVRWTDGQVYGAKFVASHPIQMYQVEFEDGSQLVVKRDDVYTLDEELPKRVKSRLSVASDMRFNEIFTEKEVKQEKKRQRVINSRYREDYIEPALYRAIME
# Assay: qHTS Assay for Inhibitors of JMJD2A-Tudor Domain; note: nearly all actives have a fitted effect of over 50% in size
# Conditions: AlphaScreen JMJD2A-Tudor / H3K4me3 peptide binding; series mostly up to 114 µM; activity change, negative = inhibition: at the top concentration
# % is set by controls: 0 for no effect and ±100 for the full control effect; potency is the fitted concentration of half-maximal effect.
Compound,"activity change, negative = inhibition",Potency
COc1ccccc1CNS(=O)(=O)c1cc(Br)cc2c1N(C(C)=O)C(C)C2 (stereo not given),-4.44%,
COc1ccc(COCC(O)CN2CCC(C(N)=O)CC2)cc1 (stereo not given),1.99%,
Cn1nnnc1SCCCNCc1cccc(OCc2ccc(Cl)cc2)c1,-10.9%,
CCCCN(C)CCCNC(=O)CN1N=C(c2ccc(OC)cc2)CCC1=O,-2.24%,
Cc1cc(N2C(=O)C(O)=C(C(=O)c3ccc(C)o3)C2c2ccc(OCc3ccccc3)cc2)no1 (stereo not given),,44.7 µM (active)
Cc1ccc(NC(=O)/C(=C\c2ccccc2)NC(=O)c2ccco2)cc1,-1.39%,
Cc1ccccc1C(=O)Nc1sc2c(c1C(=O)N1CCC(C)CC1)CCCC2,-13.5%,
CC1=C(c2ccc(C)c(C)c2)S(=O)(=O)NC1=NCc1ccccc1Cl,-22.5%,
NC(=O)C1(Nc2ccc([N+](=O)[O-])cc2)CCCC1,-8.28%,
N#Cc1ccccc1CN1C(=O)S/C(=C/c2cccn2-c2cccc(C(=O)O)c2)C1=O,,56.2 µM (active)
COc1cccc(Cn2c(SCc3ccc(C(=O)N4CCCCC4)cc3)nc3ccncc32)c1,-19.1%,
CCOc1ccc2nc(N3CCCC(C(=O)Nc4cc(C)ccc4C)C3)sc2c1 (stereo not given),-27.6%,
COc1cccc(C(=O)OCc2cc(=O)oc3c(C)c(C)ccc23)c1OC,,79.4 µM (active)
COc1ccc(C2=CC(c3ccccc3Cl)n3nc(-c4ccc(Cl)cc4)nc3N2)cc1 (stereo not given),-22.8%,
S=C(NCCCc1cnc[nH]1)NCCCN(Cc1ccc(Cl)c(Cl)c1)c1ccc(Br)cn1,,44.7 µM (active)
Cc1ccsc1CN(C(=O)c1oc2ccc(Br)cc2c1C)C1CCS(=O)(=O)C1 (stereo not given),-14.9%,
COc1ccc(CNC(=O)C2CCCC2)cc1,-10.1%,
COc1ccc(NC(=O)c2ccc3oc(=O)c(S(=O)(=O)c4ccc(F)cc4)cc3c2)c(OC)c1,-6.06%,
C=CCN(C(=O)c1cc(C)cc(C)c1)C1(C(=O)Nc2ccccc2)CCN(C(C)C)CC1,-22.4%,
CCn1c2ccccc2c2cc(NC(=O)COc3ccc(C)cc3C)ccc21,-4.5%,
COc1cc(C2C3=C(CCCC3=O)OC3=C2C(=O)CCC3)ccc1OCC(=O)Nc1ccccc1,-19.2%,
COC(=O)c1scc(-c2ccccc2)c1S(=O)(=O)Nc1ccccc1,-4.81%,
Cc1nc2ccccn2c(=O)c1NC(=O)c1c(F)cccc1F,-10.1%,
O=[N+]([O-])c1ccc(COc2ccccc2CN2CCOCC2)cc1,-18.1%,

Compound,"activity change, negative = inhibition",Potency
COc1ccc(NC(=O)CCCc2nnc3n(CCC(C)C)c(=O)c4sccc4n23)c(OC)c1,-32.6%,
Cc1ccc2nc3c(cc(C(=O)NC4CCCCC4)c(=N)n3C(C)C)c(=O)n2c1,-7.61%,
CCOc1ccc(CNC(=O)c2ccc3c(c2)nnn3C2CCCC2)cc1,-18.5%,
Cc1cc(C)c(NC(=O)CCc2c(C)nc3c(c(C)nn3C(C)(C)C)c2C)c(C)c1,-9.76%,
COC(=O)c1ccc(/C=N/OCC(=O)Nc2cc(F)ccc2F)cc1,-15.9%,
COc1ccccc1OCCCCCCN1CCN(C)CC1,-32.2%,
O=C(Oc1ccc([N+](=O)[O-])cc1)c1ccc2ccccc2n1,,28.2 µM (active)
CC1CCN(S(=O)(=O)c2ccc3c(c2)N(CC(=O)NCc2ccccc2Cl)C(=O)CO3)CC1,-1.32%,
Cc1cccc(NC(=O)N2CCC(CN3CCc4ccccc4C3)CC2)c1C,0.66%,
N#Cc1nc(Nc2cc(F)cc(Cl)c2)nc(NC2CCCC2)n1,-3.42%,
Cc1ccc(CCNC(=O)c2ccc3c(c2)nc2n3CCC(C)C2)cc1 (stereo not given),-11%,
CCc1cccc(C)c1Nc1c(-c2ccc(N(C)C)cc2)nc2ncccn12,,35.5 µM (active)
COc1ccc2c(c1OC)C(=O)N(c1ccc(O)cc1)C2,0%,
COc1cc(/C=N/O)cc(Br)c1OCc1cccc(Cl)c1,45.4%,
CC(N=Cc1nc(-c2ccccc2)oc1O)c1ccccc1 (stereo not given),,79.4 µM (active)
Cc1cccc(N=Nc2c(O)[nH]c3ccc(F)cc23)c1,-18.8%,
O=C(COc1ccc(/C=N/NS(=O)(=O)c2ccccc2)cc1)NCCc1ccccc1,-1.37%,
CSCCC(NC(=O)c1ccco1)C(=O)Nc1cc(C)ccn1 (stereo not given),-4.14%,
Cc1ccc(CN2CCC(CNC(=O)c3cnn(-c4ccccc4Cl)c3C3CCN(C(=O)OC(C)(C)C)CC3)CC2)cc1,-31.4%,
CC(OC(=O)CN1C(=O)COc2ccccc21)C(=O)NCc1ccc(F)cc1 (stereo not given),-2.76%,
Cc1ccc(-n2cnc3cc(C(=O)NCCC4=CCCCC4)ccc32)cc1Cl,-26.9%,
C=CCOc1c(CNn2cn[nH]c2=S)cccc1OC,,3.55 µM (active)
Nc1ncc(S(=O)(=O)Nc2ccc(OC(F)(F)F)cc2)cn1,2.58%,
CC(NS(=O)(=O)c1ccccc1)c1n[nH]c(=S)n1-c1ccccc1 (stereo not given),,25.1 µM (active)

Compound,"activity change, negative = inhibition",Potency
C#CCOCCOCCOCCNc1nc(N2CCN(C(=O)[C@H](CCC(=O)O)n3cc(C(N)CO)nn3)CC2)nc(N2CCN(C(=O)[C@H](Cc3ccc(O)cc3)n3cc(C(N)[C@H](C)CC)nn3)CC2)n1 (stereo not given in full),,28.2 µM (active)
Cc1[nH]c2ccccc2c1C(c1ccccc1)c1cccs1 (stereo not given),-2.63%,
COc1cccc2sc(NNC(=O)c3nc4ccccc4s3)nc12,,50.1 µM (active)
COC(=O)c1cnc(Nc2cc(C)ccc2OC)c2ccccc12,61.9%,
CCc1ccc(NC(=O)c2cc(S(=O)(=O)NC3CCCCCC3)ccc2F)cc1,-16.5%,
S=c1nc2ccccc2c2nc(-c3cccnc3)[nH]n12,-17.6% [at 11.4 µM],
CCc1n[nH]c(=S)n1/N=C/c1c[nH]c2ccc(Br)cc12,-20%,
O=C(O)c1ccc(Cn2cnc3c(=S)nc[nH]c32)cc1,,3.55 µM (active)
CC(C)C1N=C2c3ccccc3N=C(SCC(=O)c3ccc(O)c(O)c3)N2C1=O (stereo not given),,3.16 µM (active)
COc1ccc(CNC(=O)Cc2coc3ccc(C(C)C)cc23)cc1,-7.64%,
COc1ccc(S(=O)(=O)c2c(Nc3cccc(Cl)c3)sc(C(=O)c3ccccc3)c2N)cc1,-24.2%,
CCOC(=O)NN1C(=O)c2ccccc2NC1c1cccc(O)c1 (stereo not given),-2.14%,
Cc1ccc(Nc2nc(Cl)c(C=O)s2)cc1,1.05%,
COc1ccc(-c2nn3c(=O)cc(CN4CCN(C(=O)c5ccc(OC)c(OC)c5)CC4)nc3s2)cc1,-11.7%,
Cc1cc(N2CCN(c3cccc(C(F)(F)F)c3)CC2)n2nc(-c3ccccc3)nc2n1,-27%,
COCCCNC(=O)c1ccc(CNS(=O)(=O)c2ccc(NC(C)=O)cc2)cc1,,50.1 µM (active)
Cc1c(NS(=O)(=O)c2ccc(NC3CCCC3)c([N+](=O)[O-])c2)c(=O)n(-c2ccccc2)n1C,-19.9%,
COc1ccc(CN2CCc3nc(Nc4ccccc4)ncc3C2)c(OC)c1OC,-21.5%,
Cc1ccc2[nH]cc(CCCN3C(=O)c4ccccc4C3=O)c2c1,,22.4 µM (active)
NS(=O)(=O)c1ccc(NC(=O)CSc2nnc3c(n2)[nH]c2ccccc23)cc1,-6.12%,
CCc1ccccc1NC(=O)Cn1c(=O)n(-c2cccc(C)c2)c(=O)c2c1c1cc(OC)ccc1n2C,7.93%,
Cc1cc(C)cc(NC(=O)CSc2nc3nccnc3c(=O)n2CCc2c[nH]c3ccccc23)c1,-13.2%,
CC(=O)c1ccc(NC(=O)C2CC(=O)Nc3nc4ccccc4n32)cc1 (stereo not given),-17.3%,
COc1cc(Cl)c(C)cc1Nc1nnc(-n2nc(C)cc2C)c2ccccc12,-0.662%,

Compound,"activity change, negative = inhibition",Potency
COc1ccc(CN2CCN(C(=O)CCC(=O)Nc3nnc(C(C)C)s3)CC2)cc1F,-11.5%,
Cc1ccc(-n2ncc(C(=O)N(C)Cc3ccccc3)c2-n2cccc2)cc1,-24.5%,
COc1ccc(Cl)cc1N(C)C(=O)c1cc2c(=O)oc3ccc(C)cc3c2s1,-2.36%,
CC1CCCN(CC(=O)Nc2cc(Cl)ccc2Oc2ccccc2)C1 (stereo not given),50.3%,
COC(=O)c1ccc(NC(=O)CCc2c(C)nn(-c3ccc(N4CCCC4)nn3)c2C)cc1,-28%,
COc1cccc(CNCc2ccc3c(c2)OCO3)c1,,1.78 µM (active)
COc1ccc2oc(-c3ccc(C)c(NC(=O)c4sc5ccccc5c4Cl)c3)nc2c1,-20.1%,
CCN(CC)S(=O)(=O)c1ccc(NC(=O)c2cnc(C)cn2)cc1,0.664%,
Cc1cccc(C(C)C)c1NC(=O)C(NS(=O)(=O)c1cccc2nsnc12)c1ccccc1 (stereo not given),-31.7%,
Cc1ccccc1N/N=C/c1ccc(N2CCOCC2)cc1,,50.1 µM (active)
CN1CCN(CC(O)COCc2ccc3c(c2)OCO3)CC1 (stereo not given),-34.4%,
CSc1ccc(C2c3c(oc4ccccc4c3=O)C(=O)N2CCCN2CCOCC2)cc1 (stereo not given),-7.22%,
CCSc1ncc(Cl)c(C(=O)Nc2c(C(=O)c3ccccc3)oc3ccccc23)n1,-25%,
CCn1cc2nc(SCc3cccc(F)c3)n(CCc3ccccc3)c(=O)c2n1,-13.6%,
C=CCc1cc(C)ccc1OCCCn1ccnc1,,20 µM (active)
O=C(N/N=C/c1ccccn1)C12CC3CC(CC(C3)C1)C2,6.29%,
CCOc1ccc(Nc2nc3c(S(=O)(=O)c4cccc(Cl)c4)nnn3c3ccsc23)cc1,-8.06%,
COc1ccc(-n2c(C)cc(C(=O)COC(=O)c3cc(OC)c(OC)cc3NC(=O)c3cccs3)c2C)cc1,-16.8%,
CSCc1nnc(NC(=O)c2ccc(S(=O)(=O)N3CCCCC3C)cc2)o1 (stereo not given),,50.1 µM (active)
COC(=O)c1ccc(NC(=S)NN2CCOCC2)cc1,-4.79%,
COc1ccc(S(=O)(=O)NCc2cccn2Cc2cccc(C)c2)cc1,-8.28%,
COc1ccc(CN2CCC(=O)c3ccccc3S2(=O)=O)cc1,-16.6%,
COc1ccc(C2C(C(C)=O)=C(O)C(=O)N2c2nccs2)cc1 (stereo not given),-2.41%,
